Results filed as inconclusive are left out. A call without a number means that no potency is given here. Some structures have more than one record in an assay (separate samples or runs), and their calls can disagree. Activity calls are given as the source filed them. The call rests on the fitted dose curve; in most records, active means well fitted curve in the direction sought with a large enough effect in the repeat runs; inconclusive means weak or mixed curves; inactive means no such curve, though single readings can be large; an effect the other way counts as inactive or inconclusive.
assay: A CellTox Green Cytotoxicity Assay to monitor cytotoxicity in HepG2 cells - 8 hour (AID 1224890); conditions: CellTox Green fluorescence; series mostly up to 76.8 µM; further: nearly all actives have a fitted effect of over 45% in size; further: potency means the concentration at half of the fitted maximal effect
Summary of the method: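 First, HepG2 cells (600/well) mixed with reagent were plated; second, after 5 h at 37 C they received compounds via pintool; third, fluorescence was measured at 0 h through 40 h at 8 h intervals.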

SMILES	Potency
ClCCOCCCl	inactive
CN(C)C(=O)Nc1cccc(C(F)(F)F)c1	inactive
CN(C)C(=O)C(c1ccccc1)c1ccccc1	inactive
Nc1ccc(N)cc1	inactive
O=S(=O)(O)OOS(=O)(=O)O	inactive
CC12CC1(C)C(=O)N(c1cc(Cl)cc(Cl)c1)C2=O (centres undefined)	inactive
OCCCCO	inactive
COC(=O)Nc1cccc(OC(=O)Nc2cccc(C)c2)c1	inactive
N#Cc1cccc(C#N)c1	inactive
Nc1cc(Cl)cc(Cl)c1	inactive
CC(C)c1cccc(C(C)C)c1O	43.6 µM (active) and inactive
COP(=S)(OC)Oc1ccc(SC)c(C)c1	inactive
O=C(O)c1cc(Oc2ccc(C(F)(F)F)cc2Cl)ccc1[N+](=O)[O-]	inactive
CSc1nnc(C(C)(C)C)c(=O)n1N	inactive
COc1cc(-c2ccc(N)c(OC)c2)ccc1N	inactive
O=C/C=C/c1ccccc1	inactive

SMILES	Potency
CCCCCCCCCCCCCCCCCC(=O)O	inactive
CC(=O)/C=C/c1ccccc1	inactive
Cc1ccccc1N	inactive
CN1C(=O)CCS(=O)(=O)C1c1ccc(Cl)cc1 (centres undefined)	inactive
Cl[C@H]1OCCO[C@@H]1Cl	inactive
C[C@H]1C(=O)O[C@@H]2CCN3CC=C(COC(=O)[C@](C)(O)[C@]1(C)O)[C@H]23	inactive
[N-]=[N+]=CC(=O)OC[C@H](N)C(=O)O	38.9 µM (active) and inactive
Cc1ccc(N=C=O)cc1N=C=O	inactive
COC(C)(C)CCCC(C)C/C=C/C(C)=C/C(=O)OC(C)C (centres undefined)	inactive
CCOP(=S)(OCC)Oc1ccc([N+](=O)[O-])cc1	inactive
c1ccc2c(c1)CCCC2	inactive
CNC(=O)Oc1cccc2ccccc12	inactive
Cc1ccc(N)cc1	inactive
CN(C)NC(=O)CCC(=O)O	inactive
O=[N+]([O-])c1cc([As](=O)(O)O)ccc1O	inactive

assay: qHTS assay to identify small molecule antagonists of the estrogen receptor alpha (ER-alpha) signaling pathway using the BG1 cell line in the presence of 0.1 nM 17-beta-estradiol - cell viability counter screen (AID 1259241); conditions: VM7Luc4E2 (BG1) viability, CellTiter-Fluor protease, 22 h, 0.1 nM estradiol agonist added; series mostly up to 92.4 µM; further: nearly all actives have a fitted effect of over 40% in size
Summary of the method: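 Cells were plated and left 24 hr, compounds in DMSO were pinned in, 17beta-estradiol was added to 0.1 nM final, and after 22 hr CellTiter-Fluor reagent was added for 30 min before fluorescence was read.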

SMILES	outcome
ClCCOCCCl	inactive
CN(C)C(=O)Nc1cccc(C(F)(F)F)c1	inactive
CN(C)C(=O)C(c1ccccc1)c1ccccc1	inactive
Nc1ccc(N)cc1	inactive
O=S(=O)(O)OOS(=O)(=O)O	inactive
CC12CC1(C)C(=O)N(c1cc(Cl)cc(Cl)c1)C2=O (centres undefined)	inactive
OCCCCO	inactive
COC(=O)Nc1cccc(OC(=O)Nc2cccc(C)c2)c1	inactive
N#Cc1cccc(C#N)c1	inactive
Nc1cc(Cl)cc(Cl)c1	inactive
CC(C)c1cccc(C(C)C)c1O	inactive
COP(=S)(OC)Oc1ccc(SC)c(C)c1	inactive
O=C(O)c1cc(Oc2ccc(C(F)(F)F)cc2Cl)ccc1[N+](=O)[O-]	inactive
CSc1nnc(C(C)(C)C)c(=O)n1N	inactive
COc1cc(-c2ccc(N)c(OC)c2)ccc1N	inactive
O=C/C=C/c1ccccc1	inactive

SMILES	outcome
CCCCCCCCCCCCCCCCCC(=O)O	inactive
CC(=O)/C=C/c1ccccc1	inactive
Cc1ccccc1N	inactive
CN1C(=O)CCS(=O)(=O)C1c1ccc(Cl)cc1 (centres undefined)	inactive
Cl[C@H]1OCCO[C@@H]1Cl	inactive
C[C@H]1C(=O)O[C@@H]2CCN3CC=C(COC(=O)[C@](C)(O)[C@]1(C)O)[C@H]23	inactive
[N-]=[N+]=CC(=O)OC[C@H](N)C(=O)O	inactive
Cc1ccc(N=C=O)cc1N=C=O	inactive
COC(C)(C)CCCC(C)C/C=C/C(C)=C/C(=O)OC(C)C (centres undefined)	inactive
CCOP(=S)(OCC)Oc1ccc([N+](=O)[O-])cc1	inactive
c1ccc2c(c1)CCCC2	inactive
CNC(=O)Oc1cccc2ccccc12	inactive
Cc1ccc(N)cc1	inactive
CN(C)NC(=O)CCC(=O)O	inactive
O=[N+]([O-])c1cc([As](=O)(O)O)ccc1O	inactive

assay: qHTS assay to identify small molecule antagonists of the androgen receptor (AR) signaling pathway using the MDA cell line in the presence of 0.5 nM R1881 - cell viability counter screen (AID 1259242); conditions: MDA-kb2 viability, CellTiter-Fluor protease fluorescence, 16 h; series mostly up to 92.4 µM; further: nearly all actives have a fitted effect of over 45% in size
Summary of the method: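 qHTS format. MDA-kb2 (MMTV-luc, AR/GR responsive) + cpd + 0.5 nM R1881 final, 16 hr 37C/0% CO2 → CellTiter-Fluor 30 min → fluorescence intensity.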

SMILES	outcome
ClCCOCCCl	inactive
CN(C)C(=O)Nc1cccc(C(F)(F)F)c1	inactive
CN(C)C(=O)C(c1ccccc1)c1ccccc1	inactive
Nc1ccc(N)cc1	inactive
O=S(=O)(O)OOS(=O)(=O)O	inactive
OCCCCO	inactive
COC(=O)Nc1cccc(OC(=O)Nc2cccc(C)c2)c1	inactive
N#Cc1cccc(C#N)c1	inactive
Nc1cc(Cl)cc(Cl)c1	inactive
O=C(O)c1cc(Oc2ccc(C(F)(F)F)cc2Cl)ccc1[N+](=O)[O-]	inactive
CSc1nnc(C(C)(C)C)c(=O)n1N	inactive
COc1cc(-c2ccc(N)c(OC)c2)ccc1N	inactive
CCCCCCCCCCCCCCCCCC(=O)O	inactive
CC(=O)/C=C/c1ccccc1	inactive
Cc1ccccc1N	inactive
CN1C(=O)CCS(=O)(=O)C1c1ccc(Cl)cc1 (centres undefined)	inactive
Cl[C@H]1OCCO[C@@H]1Cl	inactive
[N-]=[N+]=CC(=O)OC[C@H](N)C(=O)O	inactive
Cc1ccc(N=C=O)cc1N=C=O	inactive
CCOP(=S)(OCC)Oc1ccc([N+](=O)[O-])cc1	inactive
Cc1ccc(N)cc1	inactive
CN(C)NC(=O)CCC(=O)O	inactive

Reference: PubChem BioAssay (Tox21)
